Lassa entry inh: qHTS for Inhibitors of binding or entry into cells for Lassa Virus; Lassa virus pseudotype entry inhibition, cell reporter; Potency, µM (top dose mostly 37.9 µM), for the others: top-dose activity change, negative = inhibition, most hits filed as inhibitors; actives 1.2% (n = 300,000); AID 540256, 2011; calls by dose curve; tested in HEK293 cells; also: potency is read from the fitted curve at half-maximal effect; % is scaled to controls: 0 for no effect and ±100 for the full control effect; nearly all actives have a fitted effect of over 50% in size
CHX counter: Cycloheximide Counterscreen for Small Molecule Inhibitors of Shiga Toxin | max response, % | actives 12% (n = 300,000) | cell reporter, cycloheximide protein synthesis inhibition counterscreen; in the data active = max response mostly above about 13%, no sharp cut-off; inactive = mostly below about 14%; also: read at 38.3 µM for the half of the compounds with a filed dose; 0% is about no effect
Marburg entry inh: qHTS for inhibitors of binding or entry into cells for Marburg Virus | Marburg virus pseudotyped entry inhibition, cell reporter | Potency, µM (doses to about 37.8 µM), without a hit: at the top dose activity change, negative = inhibition, most hits filed as inhibitors | actives 1.8% (n = 300,000); calls by dose curve; tested in HEK293 cells; also: potency is read from the fitted curve at half-maximal effect; % is scaled to controls: 0 for no effect and ±100 for the full control effect
FMDV antiviral: High Throughput Screening for Foot and Mouth Disease Virus Antivirals. FMDV antiviral cell-based qHTS. Potency, µM (titrated, usually from 57.9 µM), for the others: at the top dose activity change, negative = inhibition, hits mostly inhibitors. AID 1159524, 2015. actives 1.2% (n = 410,000); calls by dose curve; tested in HEK293T cells; also: read-out not given here; potency is read from the fitted curve at half-maximal effect; % is scaled to controls: 0 for no effect and ±100 for the full control effect; nearly all actives have a fitted effect of over 45% in size
HCV inh: qHTS Assay for Inhibitors of Hepatitis C Virus (HCV). Huh7.5.1 HCVcc-Cre infection, luciferase reporter, 44 h. Potency, µM (titrated, usually from 41.8 µM), for the others: at the top dose activity change, negative = inhibition, actives largely listed as inhibitors. actives 3.4% (n = 340,000); active = well fitted inhibition curve with a large enough effect; inconclusive = small, poorly fitted or top-dose-only effect, or another doubt; inactive = no such curve, though single readings can be large or run the other way; also: potency is read from the fitted curve at half-maximal effect; % is scaled to controls: 0 for no effect and ±100 for the full control effect
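Cells seeded at 1,000/well and cultured 4 h, then compounds added followed by HCVcc-Cre virus (~0.5 moi). After 44 h further culture, luciferase substrate was added, plates held 15 min at room temperature, and luminescence read for 15 sec.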
Shiga toxin inh: A qHTS for Small Molecule Inhibitors of Shiga Toxin | actives 9.2% (n = 290,000) | inhibition, % at 38.7 µM | Vero cells, Shiga toxin protein synthesis inhibition reporter; in the data active = inhibition mostly above about 28%, no sharp cut-off; inactive = mostly below about 43%; also: 0% is about no effect
Active calls of the source: *; ? = inconclusive; . = no result given; [ ] = remark or other dose. Hits are enriched below; roughly 13% of the tested compounds scored in any of these assays.

SMILES | Lassa entry inh | CHX counter | Marburg entry inh | FMDV antiviral | HCV inh | Shiga toxin inh
O=C1/C(=C/c2ccncc2)SC(=S)N1C1CCS(=O)(=O)C1 (stereo not drawn) | -28% | 11 | ? | ? | -17% | -19
CCCC1(C)Nc2ccccc2-c2nc3ccccc3n21 (stereo not drawn) | 24% | 53* | -4% | 0% | -16% | 81*
O=C(CN1C(=O)c2ccccc2S1(=O)=O)c1ccc(F)cc1 | . | -6 | . | -68% | 9% | -12
Cc1[nH]n(C(N)=S)c(=O)c1N=Nc1ccccc1C(F)(F)F | . | 20 | . | 1% | -7% | 16
Cc1cccc(Cn2cccc2/C=C2/C(=N)N3C=CSC3=NC2=O)c1 | -20% | -3 | -28% | -17% | ? | -5
CN(C)CCCN(C(=O)c1ccc2c(c1)OCCO2)c1nc2cc3c(cc2s1)OCO3 | 29% | 2 | ? | -6% | ? | 19
COCCNC(=O)CCc1c(C)nc2nc(-c3cc(OC)cc(OC)c3)nn2c1C | 2%[46.1 µM] | 5 | ? | -14% | 0% | -9
COCCNC(=O)c1ccc2c3n(nc2c1)-c1ccc(Cl)cc1CO3 | . | 7.5* | . | 30% | -19% | 44*
C=CCOc1ccc(/C=N/NC(=O)C(=O)Nc2ccccn2)cc1OC | -21% | 12* | -1% | 7% | -1% | 31
O=C(c1ccccc1)c1coc2ccc(O)c(CN3CCOCC3)c12 | 9% | 16 | -32% | -10% | -11% | 22
C=C(C)COc1ccc2c(CC)cc(=O)oc2c1 | . | 22* | . | 12% | ? | 49
Fc1cc(Br)ccc1NC(=S)NCCc1ccccc1 | 8% | 46* | -2% | . | -5% | 139*
CC(=NNC(=O)c1ccncc1)c1ccccc1O | ? | . | 3.2µM* | 5% | 4.5µM* | .
NC1=NC(=O)/C(=C\c2ccc(-c3ccc(Cl)cc3)o2)S1 | . | 13* | . | 27% | 13% | 30*
CC(C)C[C@H]1CN(CCCC[C@@H]2CNC(=O)C(=O)N2Cc2ccccc2)C(=O)C(=O)N1CCC1CCCCC1 | . | . | . | 12% | . | .
COc1ccc(Cc2nc(-c3ccccc3)no2)cc1 | 9% | 36* | ? | 46% | 4% | 42*
N#Cc1nc(Nc2cccc(Cl)c2)c2ncn(C3CCCC3)c2n1 | . | . | . | -57% | . | .
COc1ccc(-c2noc(CCC(=O)NCc3ccco3)n2)cc1 | . | 17* | . | 71% | -16% | 5
O=C(O)c1cc2c(N3CCC(Cc4ccccc4)CC3)ncnc2s1 | -10% | -5 | 17%[46.1 µM] | -20% | 12% | 13
COc1cccc(C(=O)Nc2ccc(NC(=O)c3ccco3)nc2)c1 | -8% | 63* | ? | 48% | -23% | 194*
Cc1ccc(-n2nc3cc(C)c(N)cc3n2)cc1 | 13µM* | 53* | ? | -60% | -21% | 96*
COC(=O)c1sc(NC(=S)NC(=O)c2ccccc2)nc1C | ? | 26* | ? | 29% | 2% | -9
Cc1cc(=O)[nH]c(N/N=C/C2=C(N3CCOCC3)C(=C\c3ccc(Cl)cc3)/CC2)n1 | 10% | 7 | ? | ? | ? | 6
Cc1ccc2nc(-c3ccccc3)cn2c1 | 0.32µM* | 1 | 0.45µM* | 1.8µM* | -9% | -13
Cc1csc(=S)n1-c1ccccc1 | -2% | -2 | -11% | -7% | 21% | -18
SMILES | Lassa entry inh | CHX counter | Marburg entry inh | FMDV antiviral | HCV inh | Shiga toxin inh
CC(=O)NC1=C(NC2CCS(=O)(=O)C2)C(=O)c2ccccc2C1=O (stereo not drawn) | -16% | 7 | ? | -39% | 7.1µM* | -32
CC(C)(C)c1ccc(-c2nc(SCC(=O)Nc3ccc(Cl)cc3)[nH]c(=O)c2C#N)cc1 | 5%[46.1 µM] | 2 | ? | -17% | . | 32
O=C(Nc1cccnc1)c1ccco1 | 2% | 1 | -4% | . | 19% | 40
CCCCCn1c(NCc2ccc(OC)cc2)nc2ccccc21 | ? | . | ? | -29% | . | .
CC(C)Cn1cnc2c(c(-c3ccccc3)c(-c3ccccc3)n2Cc2ccco2)c1=N | 6.3µM* | -4 | 2.8µM* | ? | 11µM* | -6
Cn1c(O)c(/C=C2\C=c3ccccc3=NC2=O)c(=O)n(C)c1=O | . | -1 | . | -14% | 14% | -2
Clc1cccc(Cl)c1/C=C/c1ccn[nH]1 | . | 35* | . | 31% | ? | 67*
O=C(Nc1nc2nc(-c3ccccc3)cc(=O)n2[nH]1)c1ccc(Cl)cc1 | 19%[46.1 µM] | 1 | -1%[46.1 µM] | 15% | . | -7
COc1ccccc1NC(=O)c1ccc(COc2ccc3c(c2)CCC3)cc1 | -1% | 9 | 4% | 30% | 8% | 0
Cc1cccc(C(=O)OCC(=O)NCc2cccs2)c1 | 28% | 5 | 6%[46.1 µM] | -10% | 9% | -5
Cc1sc2nc(-c3ccccc3)oc(=O)c2c1C | ? | 66* | ? | 51% | 3% | 113*
C/C(=N\Nc1ccc([N+](=O)[O-])cc1)c1ccc2c(c1)OCO2 | -1%[46.1 µM] | 30* | ? | 16% | -20% | 81*
Cc1cc(-c2ccnc(-n3ncc(C(=O)NCC4CCCO4)c3C3CC3)n2)c(C)s1 (stereo not drawn) | . | . | . | 44% | . | .
O=C(O)c1ccc2c(c1)ncn2C1CCCCC1 | 3% | -4 | 4% | . | 23% | -2
O=C(/C=C/c1c(Cl)nc2ccccn12)N1CCN(c2ccccc2F)CC1 | ? | -1 | ? | ? | ? | -18
O=C(NCc1ccccc1)C1=C[C@@H](C2CCCCC2)C[C@@H](OCCCCO)O1 | . | . | . | -1% | ? | .
Fc1ccccc1CNc1nc(-c2cccnc2)nc2ccccc12 | ? | -9 | ? | 3% | 35µM* | -7
CCOC(=O)/C=C1\Nc2ccccc2OC1=O | 1% | 21* | -7% | 17% | ? | 11
Cn1cc(CN2CCC(n3nccc3NC(=O)CCCc3ccccc3)CC2)cn1 | . | -3 | . | -12% | -2% | -7
CC(C)N1CCC1(C)C(=O)Nc1cccc2ccccc12 (stereo not drawn) | . | . | . | 22µM* | . | .
Oc1c(C=C2N=c3ccccc3=N2)sc(=S)n1C1CCCC1 | 16% | 19* | -27% | -1% | -1% | 25
COc1ccc(CCNC(=O)c2ccc(Cl)c(S(=O)(=O)N3CCCC3)c2)cc1 | . | . | . | ? | 11µM* | .
CCN(CC)S(=O)(=O)c1ccc(S(=O)(=O)Nc2ccc(C(=O)N3CCCC3)cc2)cc1 | -17% | -1 | -4% | 20% | 0% | -18
Cc1sc(NC(=O)Nc2ccccc2)c(C(N)=O)c1C | -15%[46.1 µM] | 43* | -29%[46.1 µM] | 40% | 2% | 72*
O=C(NNC(=S)Nc1ccccc1C(F)(F)F)c1cccnc1 | 9% | 10* | 2%[14.2 µM] | 10% | 10% | 11

Screens from PubChem.
